# Many of the other results were omitted from the sample, so hits are more common in it than they were.
# DT40 TDP1 CPT: growth inhibition of DT40 Tdp1-/-;hTDP1 cells with camptothecin (screen for TDP1 inhibitors); chicken DT40 Tdp1-/-;hTDP1 cells + 20 nM CPT, ATP luminescence, 48 h; Potency, µM (doses to about 46.2 µM), without a hit: top-dose activity change, negative = growth inhibition, actives largely listed as inhibitors; actives 12% (n = 420,000); AID 686979; also: potency is read from the fitted curve at half-maximal effect; nearly all actives have a fitted effect of over 55% in size
#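 Chicken DT40 Tdp1-/- cells complemented with human TDP1, 400 cells/well, exposed to compounds plus 20 nM camptothecin for at least 48 h at 37 C; viability read as ATP content by CellTiter-Glo luminescence.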
# HT1080 IDH1KD tx: toxicity to HT-1080 IDH1 knockdown cells (counter line); actives 2% (n = 360,000); Potency, µM (highest dose often 46.1 µM), for the others: at the top dose activity, negative = toxicity, usual class: cytotoxic; HT-1080 IDH1 knockdown viability, ATP luminescence, 48 h; AID 686971;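 also: potency is read from the fitted curve at half-maximal effect; 0% = DMSO wells and -100% = cell-free medium wells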
#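 After a 2 h attachment period, IDH1KD HT-1080 cells took pin-transferred compound for 48 h at 37 °C; ATP-based luminescence after 10 min room-temperature reagent incubation reported viability.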
# HT1080NT lethal: kills 2HG-producing HT-1080-NT fibrosarcoma cells; HT-1080-NT fibrosarcoma viability, CellTiter-Glo ATP luminescence, 48 h; Potency, µM (titrated, usually from 46.1 µM), for inactives: at the top dose activity, negative = less viability, actives largely listed as cytotoxic; actives 1.6% (n = 360,000); AID 686970;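 also: NT is the 2HG producing partner of a matched IDH1 knockdown line; potency is read from the fitted curve at half-maximal effect; 0% = DMSO-treated cells and -100% = media-only wells without cells; nearly all actives have a fitted effect of over 55% in size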
#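 Fibrosarcoma NT cells, 750 per well in 5% FBS RPMI, were exposed to compound for 48 hours. Viability: CellTiter-Glo luminescence.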
# IL1B secr inh: inhibitors of inflammasome signaling (IL-1 beta secretion); THP-1 LPS/ATP IL-1B secretion, AlphaLISA, 16 h; hits give low values; activity change, % at 57.5 µM; actives 4.7% (n = 360,000); in the data active = activity change below about -50%; inconclusive = mostly about -30% to -49%
#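 THP-1 cells pretreated 1 hr with compounds (up to 57.5 uM final), then stimulated with LPS (250 ng/mL final) plus ATP (1.25 mM final); secreted IL-1B measured by AlphaLISA after 16 hr, decreased signal indicating inhibition.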
# DT40 TDP1 no CPT: qHTS for Inhibitors of human tyrosyl-DNA phosphodiesterase 1 (TDP1): qHTS in cells in absence of CPT | DT40 Tdp1-/- hTDP1 cells, no CPT, ATP luminescence, 48 h | Potency, µM (top dose mostly 46.2 µM), without a hit: at the highest dose activity change, negative = growth inhibition, actives largely listed as inhibitors | actives 15% (n = 420,000) | AID 686978, 2013; also: potency is read from the fitted curve at half-maximal effect; nearly all actives have a fitted effect of over 55% in size
#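 Growth kinetics read by CellTiter-Glo luminescence after ≥48 hr at 37 °C. Cells: DT40 Tdp1-/- stably carrying human TDP1, 400 per well, compound exposure in the absence of CPT (DMSO vehicle).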
# 12-LOX inh: inhibitors of human 12S-lipoxygenase ALOX12; P18054; purified 12hLO, xylenol orange hydroperoxide absorbance; Potency, µM (titrated, usually from 108 µM), for the others: top-dose activity change, negative = inhibition, actives largely listed as inhibitors; actives 1.1% (n = 580,000); AID 1671190; also: potency is read from the fitted curve at half-maximal effect
# Target sequence (P18054 whole entry, looked up): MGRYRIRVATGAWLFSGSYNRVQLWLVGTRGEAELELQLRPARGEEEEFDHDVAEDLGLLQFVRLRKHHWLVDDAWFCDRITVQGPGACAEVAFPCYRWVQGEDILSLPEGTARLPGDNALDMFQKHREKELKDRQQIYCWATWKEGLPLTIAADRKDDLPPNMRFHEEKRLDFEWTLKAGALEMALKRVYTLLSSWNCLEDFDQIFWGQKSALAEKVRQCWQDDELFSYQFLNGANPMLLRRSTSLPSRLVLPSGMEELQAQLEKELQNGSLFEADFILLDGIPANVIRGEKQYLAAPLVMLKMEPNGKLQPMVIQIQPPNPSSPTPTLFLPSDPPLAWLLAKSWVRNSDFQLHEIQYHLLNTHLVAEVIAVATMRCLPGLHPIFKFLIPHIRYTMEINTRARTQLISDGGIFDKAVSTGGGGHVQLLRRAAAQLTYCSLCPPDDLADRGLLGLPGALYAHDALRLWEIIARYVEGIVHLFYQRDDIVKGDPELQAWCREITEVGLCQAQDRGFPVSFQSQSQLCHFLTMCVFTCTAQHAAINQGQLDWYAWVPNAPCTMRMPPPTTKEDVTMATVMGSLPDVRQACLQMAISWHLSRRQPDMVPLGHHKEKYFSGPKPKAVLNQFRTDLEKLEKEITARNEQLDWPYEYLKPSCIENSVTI
#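 Purified human 12hLO (150 nM final) in 25 mM Hepes, 0.01% Triton X-100, pH 7.0 was preincubated 15 min at room temperature with compound. Then 40 uM arachidonic acid was added, 30 min. Hydroperoxide was read by Fe-XO absorbance ratio 573/405 nm.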
# * = called active by the depositor; ? = inconclusive; · = not tested or not shown; ! = not active in a repeat; [ ] = dose if it differs, or a comment. Unless noted, calls follow the shape of the dose curve; as a rule, active = well fitted curve in the direction sought with a large enough effect; inconclusive = small, poorly fitted or top-dose-only effect, or another doubt; inactive = no such curve, though single readings can be large; an effect the other way counts as inactive or inconclusive. Unless noted, % is scaled to controls: 0 for no effect and ±100 for the full control effect.
SMILES,DT40 TDP1 CPT,HT1080 IDH1KD tx,HT1080NT lethal,IL1B secr inh,DT40 TDP1 no CPT,12-LOX inh
Cc1ccc(-n2cc(CNC(C)Cn3cncn3)c(-c3ccc(F)cc3)n2)cc1 (stereo not given),?,-9%,-19%,?,?,-1%
C=CCNC(=O)/C(C#N)=C/c1c(N2CCN(c3ccc(OC)cc3)CC2)nc2c(C)cccn2c1=O,?,-18%,-19%,10,13µM*,3%
CCCCCCCCCCCCN1C/C(=C\C(=O)OCC)c2cc(C(F)(F)F)ccc2S1(=O)=O,?,-2%,-3%,32,?,1%
CC1CCCCN1S(=O)(=O)c1coc(C(N)=O)c1 (stereo not given),-1%,4%,11%,5,0%,-1%
Cc1nc([N+](=O)[O-])cn1CC(=O)Nc1ccc([N+](=O)[O-])cc1,28%,8%,8%,18,1%,8%
CC1(Oc2cccc(C#N)c2)CCN(Cc2ccccc2OC(F)F)C1 (stereo not given),?,8%,-26%,-19,?,-17%
CCCS(=O)(=O)c1nc(S(=O)(=O)c2ccc(C)cc2)c(NCC(C)C)s1,?,·,·,·,21µM*,-13%
CCn1c(=O)n(CC)c2cc(N3CCCC3)c(NC(=O)Nc3cc(C)cc(C)c3)cc21,21µM*,·,·,·,18µM*,-22%
Cc1ccc(Cl)cc1-n1c(SCC(=O)NCCC2=CCCCC2)nc2n[nH]c(C)c2c1=N,?,?,?,0,-23%,-4%
CCC(C(=O)NC1CCCC1)N(C(=O)Cn1nnc(-c2cccs2)n1)c1cnc2ccccc2c1 (stereo not given),-10%,-4%,13%,43,4%,-17%
C[S+](=O)([O-])c1cccc(-c2nccc3c(=O)cc(N4CCOCC4)oc23)c1,·,·,·,·,·,56µM*
O=C(N[C@H](C(=O)N1CCC[C@H]1C(=O)NCc1ccccc1)c1ccccc1)c1ccc(Cl)cc1Cl,·,·,·,·,·,-5%
COc1ccccc1N1CCN(/N=C/c2ccc(O)c(O)c2)CC1,18µM*,?,-9%,9,9.2µM*,?
CCN(CC)c1ccc(NC(=O)Nc2ccccc2)cc1,-8%,-8%,-7%,?,?,-1%
COc1ccc2c(c1)OC[C@H]1[C@H]2N2C(=O)CN(Cc3ccccc3)C(=O)[C@@]2(C)[C@H]1c1ccccc1,18µM*,-1%,-1%,-54*,?,-4%
COCCNC(=O)CCc1ncc(-c2ccccc2Cl)o1,·,·,·,·,·,3%
C[C@]12CC[C@@H]3c4ccc(OC(=O)c5ccccc5)cc4CC[C@H]3[C@@H]1CC[C@@H]2O,15µM*!,0%,-1%,17,13µM*!,6%
CC1(CCc2ccc3c(c2)OCO3)NCCc2c1[nH]c1ccccc21 (stereo not given),?,-19%,-26%,-57*,18µM*,?
Fc1ccc(Nc2cnc3ccc(-c4ccccc4)nn23)cc1,·,·,·,·,·,14%[176 µM]
O=C(N/N=C/c1cc(Cl)cc([N+](=O)[O-])c1O)c1ccc2c(c1)OCO2,16µM*,-4%,-1%,23,9.2µM*,-13%
NC(=O)C1(NC(=O)c2ccc(Cl)cc2F)CCCCC1,·,·,·,·,·,20%
Cc1cccc(NC(=O)c2cc(=O)c3c(C)cc(C)cc3o2)c1,·,·,·,·,·,2%
CCOc1ccccc1C(=O)N[C@H](C(=O)Nc1nc2c(s1)CCCC2)C(C)C,16µM*,?,?,?,18µM*,-5%
CCSc1ccc(-c2nn(-c3ccccc3)cc2/C=C(/C#N)C(=O)NCCCOC)cc1,-5%,0%,-1%,19,1%,-4%
Cc1cccc(OC(C)c2nc(-c3ccc(Br)cc3)no2)c1 (stereo not given),·,·,·,·,·,1%
SMILES,DT40 TDP1 CPT,HT1080 IDH1KD tx,HT1080NT lethal,IL1B secr inh,DT40 TDP1 no CPT,12-LOX inh
COc1ccc(Cc2nc3ccc(C(=O)NCc4cccc(C)n4)cc3o2)cc1OC,18µM*,1%,2%,?,?,22%
CC/C(C)=N/NC(=O)c1[nH]c2ccc(C)cc2c1-c1ccccc1,-11%,?,?,39,?,7%
O=C(NCc1cccc(Cl)c1)c1ccc(CS(=O)Cc2ccc(Cl)cc2)o1 (stereo not given),?,-20%,-19%,-74*,-3%,-28%
CC(O)CN1C(=O)C(CC(=O)Nc2ccc(Cl)cc2)SC1=Nc1ccccc1 (stereo not given),?,?,?,-56*,26µM*,·
CCOc1ccc(Nc2oc(-c3ccc(Cl)cc3)nc2C#N)cc1,?,?,-28%,-9,4.1µM*,?
NC(=O)NNC(=S)Nc1cccc2ccccc12,-5%,-1%,7%,13,6%,-1%
COc1cc(OC)c(C(=O)Nc2nc(C)c(C(=O)N(C)C)s2)cc1OC,·,·,·,·,·,-9%
Cc1cc2cc(C)c3nnc(SCC(=O)NCc4ccco4)n3c2cc1C,?,2%[9.24 µM],-23%,-66*,?,15%
CC(C)N1CCc2c(sc(NC(=O)c3ccc(S(=O)(=O)N4CCOCC4)cc3)c2C#N)C1,23µM*,1%,0%,-20,21µM*,·
COC(=O)c1cc(O)cc(C(=O)OC)c1,·,·,·,·,·,0%
COC(=O)c1sccc1NC(=O)c1c(F)c(F)c(F)c(F)c1F,?,?,18µM*,-102*,?,84%
[N-]=[N+]=NC(c1ccccc1)C(NC(=O)c1cc(C(F)(F)F)cc(C(F)(F)F)c1)c1ccccc1 (stereo not given),?,?,?,12,23µM*,0%
CCC(O)(c1ccc(OC)cc1)C(CN1CCOCC1)c1ccccc1 (stereo not given),?,-2%,4%,3,?,-5%
CCc1ccc(NC(=O)C2CCCN(S(=O)(=O)c3ccc4c(c3)CC(C)N4C(C)=O)C2)cc1 (stereo not given),16µM*,-1%,7%,-5,26µM*,6%
COc1ccc(C(=O)NCC23CC4CC(CC(C4)C2)C3)cc1,·,·,·,·,·,3%
CC(C)c1ccc(N(CC(=O)NCCCN2CCOCC2)S(=O)(=O)c2ccccc2)cc1,18µM*,2%,0%,7,26µM*,-2%
CN1CCN(C(=O)c2cc([N+](=O)[O-])ccc2Cl)CC1,-7%,5%,-2%,20,1%,-2%
Cc1ccc(C)n1-c1ccc(NC(=O)c2ccccc2)cc1,?,-20%,-6%,-53*,?,-18%
CCOc1ccc(CCN2C(=S)N([C@@H](Cc3ccc(O)cc3)CN3CCC[C@@H]3CN3C(=S)NC[C@@H]3Cc3ccc(O)cc3)C[C@@H]2Cc2ccc(O)cc2)cc1,?,21µM*,26µM*,-57*,?,?
CCOc1cccc(C(=O)Nc2ccc3oc(-c4cccnc4)nc3c2)c1,?,6%,7%,?,?,12%

# Bioassay records (PubChem BioAssay)
